These results are taken from PubChem BioAssay AID1347418 (Sanford-Burnham Center for Chemical Genomics, 2020).

What is called inhibition is the drop in the measured response relative to a control, in per cent.

The whole screen tested about 1,300 compounds, of which about 750 (58%) were called active. This is one part of the list.

Sulfhydryl oxidase 1 (Homo sapiens), sequence (O00391 whole entry, looked up): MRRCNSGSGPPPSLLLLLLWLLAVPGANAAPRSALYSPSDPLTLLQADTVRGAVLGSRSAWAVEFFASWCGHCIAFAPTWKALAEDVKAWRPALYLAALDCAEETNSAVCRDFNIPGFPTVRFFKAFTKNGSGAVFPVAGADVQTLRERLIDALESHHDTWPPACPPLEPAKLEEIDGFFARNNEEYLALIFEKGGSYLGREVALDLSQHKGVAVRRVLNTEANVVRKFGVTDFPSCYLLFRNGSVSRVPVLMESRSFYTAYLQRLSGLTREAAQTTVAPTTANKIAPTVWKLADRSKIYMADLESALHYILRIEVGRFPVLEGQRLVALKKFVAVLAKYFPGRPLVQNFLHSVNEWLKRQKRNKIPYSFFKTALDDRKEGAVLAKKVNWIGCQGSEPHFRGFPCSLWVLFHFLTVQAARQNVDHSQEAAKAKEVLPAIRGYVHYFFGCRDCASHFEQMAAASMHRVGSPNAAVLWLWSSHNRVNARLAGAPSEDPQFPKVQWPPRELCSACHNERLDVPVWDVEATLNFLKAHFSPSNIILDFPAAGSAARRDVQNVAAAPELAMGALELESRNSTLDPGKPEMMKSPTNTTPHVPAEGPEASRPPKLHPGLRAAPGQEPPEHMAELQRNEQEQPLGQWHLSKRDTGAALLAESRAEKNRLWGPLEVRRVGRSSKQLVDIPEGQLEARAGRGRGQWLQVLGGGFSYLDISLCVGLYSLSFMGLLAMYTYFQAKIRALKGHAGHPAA

This assay concerns the target Sulfhydryl oxidase 1 (Homo sapiens) (UniProt O00391). Put plainly: inhibition of human sulfhydryl oxidase QSOX1 – biochemical, ROS-Glo H2O2 luminescence, HTS, primary screen (AID 1347418). The settings on record: recombinant QSOX1, ROS-Glo H2O2 luminescence; at 12.5 µM; stronger effect = higher value; active = any value above zero.
`CCOC(=O)N1CCN(/[N+]([O-])=N/Oc2ccc([N+](=O)[O-])cc2[N+](=O)[O-])CC1`: the inhibition was -34% (inactive). The result for `Nc1nc(N)c2nc(-c3ccccc3)c(N)nc2n1` reads -0.8% (inactive); that for `C(=C\c1ccccc1)/CN1CCN(C(c2ccccc2)c2ccccc2)CC1`, 4.9% (active); that for `NCC(O)(CS(=O)(=O)O)c1ccc(Cl)cc1` (stereo not drawn), 7.3% (active). As to `C[C@](N)(Cc1ccc(O)c(O)c1)C(=O)O`, the inhibition was 8.7% (active). Take `Cc1oncc1C(=O)Nc1ccc(C(F)(F)F)cc1`: the inhibition was 6.7% (active). Consider `Oc1cc(O)cc(/C=C/c2ccc(O)c(O)c2)c1`, for which the inhibition was 44% (active). `CC(=O)[C@@]1(O)CC[C@H]2[C@@H]3CCC4=CC(=O)CC[C@]4(C)[C@H]3CC[C@@]21C`: the inhibition is -1% (inactive).

With `CCN1CCC[C@H]1CNC(=O)c1cc(S(N)(=O)=O)ccc1OC`, the inhibition is -1.2% (inactive).

In the case of `Oc1ccc(C2CNCc3sccc32)cc1O` (stereo not drawn), the inhibition was 15.7% (active). Then `CCN(CC)CCOC(=O)c1cc(Cl)c(N)cc1OC`, with -5.7% (inactive); and `CCOC(=O)C1=C(C)NC(C)=C(C(=O)OC)C1c1cccc(Cl)c1Cl` (stereo not drawn), with 3% (active); and `S=C(S)N1CCCC1`, with 19.5% (active). For `COc1ccc(CCN(C)CCCC(C#N)(c2cc(OC)c(OC)c(OC)c2)C(C)C)cc1OC` (stereo not drawn), the inhibition is 4% (active).

With `O=C(O)CCc1nc(-c2ccccc2)c(-c2ccccc2)o1`, the inhibition was 3.2% (active).

With `COc1ccccc1OCC(O)CN1CCN(CC(=O)Nc2c(C)cccc2C)CC1` (stereo not drawn), the inhibition is 3.9% (active). Turning to `Nc1ncnc2c1ncn2C1CCCO1` (stereo not drawn), the inhibition was -0.8% (inactive).

Turning to `CC(C)(C)NCC(O)COc1nsnc1N1CCOCC1` (stereo not drawn), the inhibition was 3.3% (active). As for `N[C@H](CO)C(=O)O`, the inhibition was 1.4% (active).

Consider `CC1(C)CCC(NC(=O)[C@@H](N)CCC(=O)O)CC1`, for which the inhibition is -1.9% (inactive). The result for `NCCNS(=O)(=O)c1cccc2c(Cl)cccc12` reads 0.1% (active). With `COc1ccc(/C=C/C(=O)Nc2ccccc2C(=O)O)cc1OC`, the inhibition is 23.4% (active). In the case of `CCN(CC)CCOC(=O)C1(C2CCCCC2)CCCCC1`, the inhibition is -1.9% (inactive).

For the molecule `Cn1c(=O)c2[nH]cnc2n(C)c1=O`, the inhibition is 2.2% (active). For `C1CCC(N=C(NC23CC4CC(CC(C4)C2)C3)N2CCOCC2)CC1`, the inhibition is -2.2% (inactive).

With `Oc1ccccc1O`, the inhibition was 5.6% (active). As for `Clc1ccc2nsnc2c1NC1=NCCN1`, the inhibition was 1.5% (active). Consider `COc1ccccc1N1CCN(CCN(C(=O)c2ccc(F)cc2)c2ccccn2)CC1`, for which the inhibition is 7.1% (active). For `NCCc1cnc[nH]1`, the inhibition is -5% (inactive). Consider `Cc1ccc(C(=O)Nc2ccc(S(=O)(=O)[O-])c3c2C(S(=O)(=O)[O-])=[C+]C(S(=O)(=O)O)=[C+]3)cc1NC(=O)c1cccc(NC(=O)Nc2cccc(C(=O)Nc3cc(C(=O)Nc4ccc(S(=O)(=O)[O-])c5c4C(S(=O)(=O)[O-])=[C+]C(S(=O)(=O)O)=[C+]5)ccc3C)c2)c1`, for which the inhibition is -5.3% (inactive). `CC[C@@H](C)[C@H]1O[C@]2(CC[C@@H]1C)C[C@@H]1C[C@@H](C/C=C(\C)[C@@H](O[C@H]3C[C@H](OC)[C@@H](O[C@H]4C[C@H](OC)[C@@H](O)[C@H](C)O4)[C@H](C)O3)[C@@H](C)/C=C/C=C3\CO[C@@H]4[C@H](O)C(C)=C[C@@H](C(=O)O1)[C@]34O)O2`: the inhibition is 1.1% (active). Then `C[N+](C)(C)CCOP(=O)(O)OP(=O)([O-])OC[C@H]1O[C@@H](n2ccc(N)nc2=O)C(O)[C@H]1O` (stereo partly drawn), with -0.3% (inactive); and `CCCCCCCCCC(=O)NC(CN1CCOCC1)[C@H](O)c1ccccc1` (stereo partly drawn), with 4.7% (active); and `O=C(c1ccc(F)cc1)C1CCN(CCn2c(=O)[nH]c3ccccc3c2=O)CC1`, with 1.5% (active). As for `N#Cc1cc2nc(O)c(O)nc2cc1[N+](=O)[O-]`, the inhibition is 0.9% (active).

`Cc1cnc(NC(=O)C2=C(O)c3ccccc3S(=O)(=O)N2C)s1`: the inhibition was 5.4% (active). `NC(=O)CNCCC(c1ccccc1)c1ccccc1`: the inhibition is 2.2% (active). As for `NC1CONC1=O` (stereo not drawn), the inhibition was -3.5% (inactive). `N[C@H]1CONC1=O`: the inhibition was -12.9% (inactive). On to `NOCC(=O)O`, for which the inhibition is -7.4% (inactive).

Turning to `CN1CCN2c3ccccc3Cc3ccccc3C2C1` (stereo not drawn), the inhibition was -1.9% (inactive).

With `CCN1CCc2nc(N)oc2CC1`, the inhibition was 2.8% (active). Take `CN(C)CCCN1c2ccccc2Sc2ccc(C(F)(F)F)cc21`: the inhibition was 24.1% (active).

With `CC(=O)NCCc1c[nH]c2ccc(O)cc12`, the inhibition is 27.5% (active).

For the molecule `COC(=O)[C@H]1[C@H]2C[C@H]3c4[nH]c5ccccc5c4CCN3C[C@H]2CC[C@@H]1O`, the inhibition was 6.1% (active). Consider `CNCCC(Oc1ccc(C(F)(F)F)cc1)c1ccccc1` (stereo not drawn), for which the inhibition was 2.1% (active).

Regarding `C[C@@H]1C(=O)NC2=Nc3cccc(Cl)c3CN21`, the inhibition is -4.6% (inactive). Turning to `O=c1[nH]c(=S)[nH]c(-c2ccccc2)c1Cc1c(O)ccc2ccccc12`, the inhibition was 9% (active). For the molecule `O=C(O)CCC(C(=O)O)N1C(=O)c2ccccc2C1=O` (stereo not drawn), the inhibition is -1% (inactive).

Regarding `O=C(O)CN(CCN(CC(=O)O)CC(=O)O)CCN(CC(=O)O)CC(=O)O`, the inhibition is -5% (inactive). As to `O=C1NC(=O)/C(=C/c2ccc3nccnc3c2)S1`, the inhibition was 4.5% (active). For the molecule `CC(=O)Oc1ccccc1C(=O)O`, the inhibition was 0.3% (active). Consider `CCC1(O)CC2CN(CCc3c([nH]c4ccccc34)[C@@](C(=O)OC)(c3cc4c(cc3OC)N(C=O)C3[C@]45CCN4CC=C[C@@](CC)([C@@H](OC(C)=O)[C@]3(O)C(=O)OC)[C@H]45)C2)C1` (stereo partly drawn), for which the inhibition was -0.2% (inactive).

`NCCc1ccc(O)c(O)c1`: the inhibition is 8.1% (active). For the molecule `Nc1nc2c(ncn2COC(CO)CO)c(=O)[nH]1`, the inhibition is 0.2% (active). Regarding `N#C/C(=C\c1ccc(O)c(O)c1)C(=O)Nc1ccccc1`, the inhibition was 26.5% (active). Consider `CCn1nc(C(=O)O)c(=O)c2cc3c(cc21)OCO3`, for which the inhibition is 3.1% (active).

For the molecule `OCCN(CCO)c1nc(N2CCCCC2)c2nc(N(CCO)CCO)nc(N3CCCCC3)c2n1`, the inhibition is 46.4% (active). In the case of `OC(CN1CCC(Cc2ccc(F)cc2)CC1)c1ccc(Cl)cc1` (stereo not drawn), the inhibition was 7.6% (active).

As for `NCCCCCC(=O)O`, the inhibition is 5% (active). As for `COc1cc2nc(N3CCCN(C)CC3)nc(NC3CCN(Cc4ccccc4)CC3)c2cc1OC`, the inhibition was 1.5% (active).

Take `CC(=O)CCCCn1c(=O)c2c(ncn2C)n(C)c1=O`: the inhibition is 5.8% (active).

`CS(=O)(=O)Nc1ccc([N+](=O)[O-])cc1Oc1ccccc1`: the inhibition was -0.8% (inactive).
